The values below come from the supplement of paper PMC9135407.

The experiment concerns primary human hepatic stellate cells (donor 1). Put plainly: scaled lipid accumulation score (0 = DMSO-like, 1 = nortriptyline-like); higher = stronger HSC inactivation (lipid re-accumulation), active = hit call of the paper. The following applies: 48 h.
[1] abbreviates: library stock concentration: 10 mM.
Setting [2] is: library stock concentration: 3.33 mM.
[3] abbreviates: library stock concentration: 1 mM.
The mark [4] stands for this setting: library stock concentration: 80 uM.
[5] abbreviates: library stock concentration: 400 uM.
The mark [6] stands for this setting: library stock concentration: 2 mM.

Where “and” joins values, the source holds several entries; their conditions need not be identical. Equal entries are not always repeated. Structures can show the parent of a compound that is named as a salt. In all, about 5,800 compounds went through this assay and about 620 (11%) showed activity. The full list was thinned out, with actives kept by preference. A number with no mark means an inactive call.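 Rule for the calls: active = score above a cut-off or among the top three wells of a plate; in these data no inactive exceeds 0.85.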 Where only a bound is given, the exact number is not on record here.

Turning to `Cl.Cl.O=C(NCCCN1CCC2(CC1)OCc1ccccc12)[C@H]1CCCN1Cc1ccccc1`, the “scaled lipid accumulation score” value under setting [1] was 0.974 (active).

Consider `c1ccc(CN2CCC3(CCc4ccccc43)CC2)cc1` [L-693,403 maleate], for which the “scaled lipid accumulation score” value under setting [1] was 0.504.

Consider `c1ccc(CN2CCC3(CCCc4ccccc43)CC2)cc1` [L-687,384 hydrochloride], for which, under setting [1], the “scaled lipid accumulation score” value is 0.374.

For the compound `CC1(C)S[C@@H]2[C@H](N3C(=O)[C@@H](c4ccccc4)NC3(C)C)C(=O)N2[C@H]1C(=O)O` [Hetacillin potassium], the “scaled lipid accumulation score” value reads like this: (library stock concentration: 4.7 mM) 0.007; under setting [1], no more than 0.

`CC(C)(C)CC(C)(C)c1ccc(O)c(Cc2ccc(Cl)cc2Cl)c1` [Clofoctol]: the “scaled lipid accumulation score” value under setting [1] was no more than -0.027.

As to `CC(=O)O[C@]1(C(C)=O)CC[C@H]2[C@@H]3C=C(Cl)C4=CC(=O)CC[C@]4(C)[C@H]3CC[C@@]21C` [Chlormadinone acetate], the “scaled lipid accumulation score” value runs as follows: (library stock concentration: 4.5 mM) 0.064; (library stock concentration: 4.9 mM) 0.08.

For the compound `CC(=O)O[C@]1(C(C)=O)CC[C@H]2[C@@H]3C=C(C)C4=CC(=O)CC[C@]4(C)[C@H]3CC[C@@]21C` [Megestrol acetate], the “scaled lipid accumulation score” value was no more than 0. The “scaled lipid accumulation score” value (library stock concentration: 5.2 mM) is ≤ 0 and 0.036. Moreover, the “scaled lipid accumulation score” value under setting [1] is no more than 0.

Consider `CC(=O)O[C@]1(C(C)=O)CC[C@H]2[C@@H]3C=C(C)C4=CC(=O)CC[C@]4(C)[C@H]3CC[C@@]21C` [Megestrol Acetate], for which the “scaled lipid accumulation score” value is no more than 0 under setting [2] and no more than 0 under setting [1].

On to `CC(=O)O[C@]1(C(C)=O)CCC2C3C=C(Cl)C4=CC(=O)CC[C@]4(C)C3CC[C@@]21C` (some centres not stated) [Chlormadinone acetate], for which the “scaled lipid accumulation score” value under setting [1] is 0.968 (active).

For the compound `CC(=O)O[C@]1(C(C)=O)CC[C@H]2[C@@H]3C=C(C)C4=CC(=O)CC[C@]4(C)[C@H]3CC[C@@]21C`, under setting [1], the “scaled lipid accumulation score” value is no more than 0.

Turning to `CC(C)n1cnc2c(NCc3ccccc3O)nc(NCCCO)nc21` [Cdk Inhibitor, p35], under setting [2], the “scaled lipid accumulation score” value was no more than 0.

For `N[C@@H](Cc1cc(I)c(Oc2cc(I)c(O)c(I)c2)c(I)c1)C(=O)O` [Levothyroxine], for the setting “library stock concentration: 2.6 mM”, the “scaled lipid accumulation score” value is no more than 0.

`N[C@@H](Cc1cc(I)c(Oc2cc(I)c(O)c(I)c2)c(I)c1)C(=O)O` [L-Thyroxine]: the “scaled lipid accumulation score” value reads like this: under setting [2], no more than 0; under setting [1], no more than 0.

As to `N[C@@H](Cc1cc(I)c(Oc2cc(I)c(O)c(I)c2)c(I)c1)C(=O)O`, the “scaled lipid accumulation score” value under setting [1] was no more than 0.

Take `c1ccc(C(OC2CCN(CCCc3nn[nH]n3)CC2)c2ccccc2)cc1`: under setting [3], the “scaled lipid accumulation score” value is no more than 0.

On to `O=C1c2ccc(O)c(O)c2C(=O)c2c(O)ccc(O)c21` [Quinalizarin], for which the “scaled lipid accumulation score” value under setting [1] was no more than 0.

With `CCCCCCCCCCCCCCCCCC(=O)NCCO` [Stearoyl Ethanolamide], under setting [3], the “scaled lipid accumulation score” value was no more than 0.

With `CC(C)OC(=O)CCC/C=C\C[C@@H]1[C@@H](/C=C/[C@H](O)C2Cc3ccccc3C2)[C@@H](F)C[C@@H]1O` [AL 8810 isopropyl ester], the “scaled lipid accumulation score” value under setting [3] was no more than 0.

For `CCCCCCOC(=O)[C@]1(O)C[C@@H]2O[C@@]1(C)n1c3ccccc3c3c4c(c5c6ccccc6n2c5c31)C(=O)NC4`, the “scaled lipid accumulation score” value (library stock concentration: 900 uM) is 0.034 and the “scaled lipid accumulation score” value under setting [2] was no more than 0.

For the compound `CN[C@@H]1C[C@H]2O[C@@](C)([C@@H]1OC)n1c3ccccc3c3c4c(c5c6ccccc6n2c5c31)C(=O)N[C@H]4O`, the “scaled lipid accumulation score” value under setting [2] was 1.21 (active).

With `Cc1ncc(COP(=O)([O-])[O-])c(CN(CCN(CC(=O)O)Cc2c(COP(=O)([O-])O)cnc(C)c2O)CC(=O)O)c1O.[Mn].[Na+].[Na+].[Na+]`, the “scaled lipid accumulation score” value under setting [1] is 0.072.

Turning to `CC(C)CCCCCCC/C=C\C(=O)O` [cis-.DELTA.2-11-methyl-Dodecenoic Acid], under setting [3], the “scaled lipid accumulation score” value is 0.068.

With `CCOc1ccc(Nc2nc(-c3c(C)nc4ccccn34)cs2)cc1`, the “scaled lipid accumulation score” value under setting [1] was 0.446.

Take `CCCCC[C@H](O)/C=C/[C@H]1[C@H](O)CC(=O)[C@@H]1CC(=O)CCCCC(=O)O` [6-keto Prostaglandin E1]: the “scaled lipid accumulation score” value under setting [3] was no more than 0.

On to `O=C(NC1CC1)c1cccc(-c2ccc3c(NC(=O)C4CC4)n[nH]c3c2)c1`, for which the “scaled lipid accumulation score” value was no more than 0 under setting [4], no more than 0 under setting [5], no more than 0 under setting [6] and no more than 0 under setting [1].

For `C[C@H](Nc1ncnc2nc[nH]c12)c1cc2cccc(Cl)c2c(=O)n1-c1ccccc1`, the “scaled lipid accumulation score” value is, setting by setting: under setting [2], no more than 0; under setting [1], no more than -0.001.

On to `CCN(CC)CCNC(=O)c1ccc(NC(C)=O)cc1` [Acecainide hydrochloride], for which the “scaled lipid accumulation score” value (library stock concentration: 6.4 mM) is no more than 0.

With `CCN(CC)Cc1ccc2cc(COC(=O)Nc3ccc(C(=O)NO)cc3)ccc2c1.Cl.O` [Givinostat (ITF2357)], the “scaled lipid accumulation score” value under setting [2] is 0.903 (active) and the “scaled lipid accumulation score” value under setting [1] was 0.897 (active).

`CCCCN(Cc1ccc(C(=O)NO)cc1)C(=O)Nc1ccccc1` [Nexturastat A]: the “scaled lipid accumulation score” value by setting is: under setting [2], no more than -0.009; under setting [1], 0.176.

Regarding `CCN(CC)CCNC(=O)c1ccc(NC(C)=O)cc1` [N-Acetylprocainamide hydrochloride], under setting [1], the “scaled lipid accumulation score” value was no more than 0.

Regarding `COc1ccc(S(=O)(=O)N2c3ccc(Cl)cc3[C@](O)(c3ccccc3Cl)[C@@H]2C(=O)N2CCC[C@H]2C(N)=O)cc1OC`, the “scaled lipid accumulation score” value under setting [1] was 0.02.

With `O=C(O)c1cc(=O)c2cccc(O)c2[nH]1` [Xanthurenic acid], the “scaled lipid accumulation score” value under setting [1] was no more than 0.

Regarding `O=C(Nc1cc2cc[nH]c2cn1)c1ccccc1`, the “scaled lipid accumulation score” value under setting [2] is no more than -0.009 and the “scaled lipid accumulation score” value under setting [1] is no more than 0.

Turning to `Cc1ccc(C(=O)Nc2ccc(CN3CCN(C)CC3)c(C(F)(F)F)c2)cc1C#Cc1cnc2cccnn12` [listing 1 of 3 here], the “scaled lipid accumulation score” value reads like this: under setting [5], 0.949 (active); under setting [6], 1.1 (active); under setting [1], 1.14 (active).

`Cc1ccc(C(=O)Nc2ccc(CN3CCN(C)CC3)c(C(F)(F)F)c2)cc1C#Cc1cnc2[nH]ncc2c1`: the “scaled lipid accumulation score” value reads like this: under setting [2], 0.479; under setting [1], 0.258.

For the compound `COC(=O)N1CCN(Cc2cccc(NC(=O)Nc3ccc(C)nc3)c2F)CC1`, the “scaled lipid accumulation score” value runs as follows: under setting [2], no more than 0; under setting [1], 0.038.

Turning to `CCN1CCN(Cc2ccc(Nc3ncc4c(n3)N(C)c3ccccc3C(=O)N4C)cc2C(F)(F)F)CC1`, the “scaled lipid accumulation score” value was 0.012 under setting [4], 0.132 under setting [5], 0.243 under setting [6] and 0.479 under setting [1].

`Cc1ccc(C(=O)Nc2ccc(CN3CCN(C)CC3)c(C(F)(F)F)c2)cc1C#Cc1cnc2cccnn12` [listing 2 of 3 here]: the “scaled lipid accumulation score” value reads like this: under setting [4], 0.459; under setting [1], 0.533.

Regarding `Cc1ccc(C(=O)Nc2ccc(CN3CCN(C)CC3)c(C(F)(F)F)c2)cc1C#Cc1cnc2cccnn12` [listing 3 of 3 here], the “scaled lipid accumulation score” value under setting [2] was 1.06 (active).

For `CCN1CCN(Cc2ccc(NC(=O)c3ccc(C)c(Oc4ccnc5[nH]ccc45)c3)cc2C(F)(F)F)CC1`, the “scaled lipid accumulation score” value was 0.069 under setting [4], 0.308 under setting [5], 0.809 under setting [6] and 0.792 under setting [1].

With `CCN1CCN(Cc2ccc(NC(=O)c3ccc(C)c(/C=C/c4cnc5[nH]ccc5c4OC)c3)cc2C(F)(F)F)CC1`, the “scaled lipid accumulation score” value by setting is: under setting [6], 0.888 (active); under setting [1], 1.11 (active).
